The list is not random: actives were taken first. Their share in the collection is about 1.2%.
BH1578 lux ind: induces V. cholerae light production without autoinducers | 350,000 tested, 0.16% active | V. cholerae BH1578 lux reporter, luminescence, 6 h | activation, % at 18.7 µM; in the data active means activation mostly above about 9.7%, no sharp cut-off
Mtb bLac sens: beta-lactam sensitization of Mtb H37Rv; M. tuberculosis H37Rv growth with meropenem, percent inhibition; inhibition, % at 25 µM; 330,000 tested, 0.27% active; call rule not given here;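 further: growth measured after seven days incubation then overnight dye step; 0% = bacteria only wells and 100% = bacteria with antibiotic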
ugtP null kill: kills S. aureus RN4220 lacking UgtP. S. aureus RN4220 ugtP deletion, OD600 growth, 16 h. growth inhibition, % (concentration not given with the values). 330,000 tested, 0.54% active. AID 1259309; in the data active means growth inhibition above about 68%;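 further: plate controls were untreated wells for no effect and antibiotic for full effect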
RN4220 kill: kills Staphylococcus aureus RN4220. AID 1259311. inhibition, % (no concentration beside the values). 330,000 tested, 0.33% active. S. aureus RN4220 growth, OD600, 16 h; in the data active means inhibition above about 85%;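 further: plate controls were untreated cells for no effect and reference antibiotic for full effect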
PfHsp40 rescue: rescue of PfHsp40-mediated yeast toxicity; S. cerevisiae expressing PfHsp40, growth rescue, ATP luminescence; growth rescue, % at 12.5 µM; 340,000 tested, 0.68% active; in the data active means growth rescue above about 28%, passing the limit was not always enough;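 further: yeast W303a lacking pdr1 and pdr3 grown in galactose medium; growth measured after three days at 30 °C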
Starred values were filed as active, the others as inactive; i = inactive; ? = inconclusive; / = not tested or not shown.

SMILES | BH1578 lux ind | Mtb bLac sens | ugtP null kill | RN4220 kill | PfHsp40 rescue
CC(=O)OCC1=C(C(=O)O)N2C(=O)C(NC(=O)C(C)Cn3cc(Cl)cn3)C2SC1 (stereo unspecified) | i | 4.8 | 100.5* | 99.6* | -1.0
CCCOc1c(Cl)cc(C=NO)cc1OCC | / | / | 93.3* | -2.6 | /
FC(F)(F)Oc1ccc(C2NCc3ccccc3-n3cccc32)cc1 (stereo unspecified) | -1.9 | -3.8 | 93.6* | 18.4 | -0.4
COc1ccc2sc(-c3ccc(N(C)C)cc3)c(C#CCCO)c2c1 | -0.8 | 95.9 | 0.2 | -0.3 | ?
Cc1nn(CCC(N)=S)c2nc(-c3cccs3)cc(C(F)(F)F)c12 | -0.2 | 7.2 | -18.1 | 0.0 | 222.6*
CCOC(=O)CSc1nnc(CNC(=O)c2cccc(C)c2)n1C | -0.3 | -9.2 | 17.9 | 2.3 | 47.4*
CC(=NNC(=O)Cn1ccc(C(F)(F)F)n1)c1ccc(N2CCOCC2)cc1 | / | / | 8.4 | 2.2 | /
Cc1ccc(S(=O)(=O)NC(=O)c2cc(C)n(C3CC3)c2C)cc1 | -0.3 | -2.2 | 2.6 | 3.5 | 2.3
Cc1[nH]c2ccccc2c1N=Nc1ccc(F)cc1 | 1.6 | 68.1 | 69.1 | 16.2 | 12.5
O=C(C[n+]1ccccc1)NN=Cc1ccccc1F | / | / | -2.6 | 7.7 | /
CCN1C(=O)C2C(c3ccc(C)cc3)N3C(=O)N(c4cccc(F)c4)C(=O)[C@@]3(Cc3ccc(Cl)cc3)C2C1=O (stereo partly specified) | / | / | 1.1 | 4.5 | /
CCCn1nc(NC(=O)c2cccs2)c2cc3ccc(C)cc3nc21 | 0.2 | -0.3 | -15.3 | 6.3 | 0.3
CCC(CO)[n+]1c(C)cc(/C=C2\Sc3ccccc3N2Cc2ccccc2)cc1C (stereo unspecified) | -0.3 | 100.1 | 100.5* | 100.2* | 3.6
O=S(=O)(Nc1ccccc1C(F)(F)F)c1ccc(-c2ccccn2)s1 | -1.0 | 1.5 | -4.1 | 45.7 | 27.9*
CCCNc1nc(-c2cc(C(=O)Nc3ccccc3)on2)cc(C(C)C)n1 | -0.3 | 95.9 | / | / | 364.8*
Cc1ccccc1C=CC(=O)c1ccc([N+](=O)[O-])o1 | / | / | 100.6* | 32.7 | /
CCOc1ccc2nc(N3C(=O)/C(=C/c4ccccc4)NC3=S)sc2c1 | -0.1 | 58.6 | 93.7* | 8.0 | 0.3
CCOc1ccc(-c2c(C(=O)NN=Cc3ccsc3)nnn2-c2nonc2N)cc1 | / | / | -1.2 | 1.1 | /
CSC1=NC(C)(C)C=C(C=Cc2c(Cl)cccc2Cl)N1 | / | / | -3.9 | 1.8 | /
CC(=O)c1sc(NC(=O)CS(=O)(=O)c2ccc(F)cc2)nc1C | 28.0* | -6.2 | 0.0 | 2.0 | -0.3
C=CCOC(=O)C1=CC(c2csc3ccccc23)C(CCCO)C(OCC)O1 (stereo unspecified) | / | / | 18.1 | 36.0 | /
Cc1ccc(-n2c(O)c(C=Nc3ccccc3N)c(=O)[nH]c2=O)cc1C | -0.4 | -3.4 | -0.9 | -0.5 | 39.6*
O=C(Cc1ccccc1F)Nc1nc(-c2ccc(F)c(F)c2)cs1 | -0.4 | 15.1 | 14.9 | -19.6 | 241.9*
O=c1c2c(O)cc(O)cc2oc2ccc(O)c(OC3OC(CO)C(O)C(O)C3OC3OC(CO)C(O)C(O)C3O)c12 (stereo unspecified) | / | / | -4.3 | 1.8 | /
Cn1nc(C(F)(F)F)c(/C=N/OC(=O)c2ccccc2Cl)c1SCc1ccc(Cl)cc1 | -11.1 | -5.1 | / | / | 51.6*
SMILES | BH1578 lux ind | Mtb bLac sens | ugtP null kill | RN4220 kill | PfHsp40 rescue
N#Cc1ccc(C=CC(=O)c2ccco2)cc1 | / | / | -0.5 | 5.7 | /
CCC(=O)OCCNc1cc(SCCC(=O)OC)c2nonc2c1[N+](=O)[O-] | -0.7 | 100.0 | 14.3 | 14.0 | 9.0
O=C(C=Cc1cccc(O)c1)c1ccccc1O | 2.6 | / | -7.7 | 0.3 | 383.0*
Cc1[nH]nc2c1C(=NO)CC(C)(C)C2 | / | / | -2.1 | -1.1 | /
O=C(NN=Cc1ccc(O)cc1)c1ccccc1NS(=O)(=O)c1cccs1 | -0.2 | 0.3 | -2.8 | 3.1 | -0.6
CCN(CCNC(=O)C1CCN(S(=O)(=O)CC)CC1)c1ccccc1 | -1.7 | 2.1 | 2.2 | 6.2 | 0.1
C=CC[n+]1c(/C=C2\C=Cc3cc(C)ccc3N2CC)ccc2ccccc21 | -0.3 | 99.5 | 100.0* | 100.1* | 277.1*
CCOc1ccc(C2C=C(c3ccc(C)cc3)Nc3ncnn32)cc1 (stereo unspecified) | / | 95.6 | / | / | /
CC(=O)N(c1ccccc1C)C1CCCC1 | -0.5 | -6.4 | 4.3 | 7.1 | 0.7
NC(=O)C(Cc1ccccc1)N1C(=O)c2ccccc2C1=O (stereo unspecified) | -0.6 | 15.1 | 3.9 | 4.1 | 0.3
CCCCN1CCCCC1C(=O)Nc1c(C)cccc1C (stereo unspecified) | i | -5.7 | -0.3 | 2.1 | -0.4
Cc1ccc(S(=O)(=O)N2C(c3cccc(C)c3)CC=C(C(=O)O)C2c2ccc(F)cc2)cc1 (stereo unspecified) | / | / | 70.3 | 12.8 | /
CN1/C(=C\C(=O)COC(=O)c2ccc([N+](=O)[O-])o2)C(C)(C)c2ccccc21 | -1.2 | 99.3 | 8.5 | 13.0 | 35.9*
C[n+]1ccccc1/C=C1\Sc2ccccc2N1CCO | i | -9.6 | 2.7 | 0.2 | -2.1
COc1ccc(C2CC(=O)C=C(C=Cc3ccc(Cl)cc3)C2)cc1 (stereo unspecified) | / | / | 10.7 | -0.7 | /
CCC(=O)C1=C(O)C(c2cccc(Oc3ccccc3)c2)CCC1=O (stereo unspecified) | i | -4.2 | 1.9 | 15.3 | 210.6*
OCCOCCn1c(C2CCCN2c2nc(-c3ccc(F)cc3)cs2)nc2cc(Cl)c(Cl)cc21 (stereo unspecified) | -0.9 | 79.7 | -8.9 | -12.8 | 143.4*
C=CC(CC(C)C)N(Cc1ccccc1)S(=O)(=O)N(Cc1ccc(OC)cc1)C(C=C)CC(C)C (stereo unspecified) | / | / | -2.7 | -3.0 | /
COc1ccc(-c2c[n+](CC(=O)OC3CC(C)CCC3C(C)C)c3n2CCC3)cc1 (stereo unspecified) | i | 99.5 | 99.9* | 99.8* | 0.7
CCCCCOc1ccc(CSc2n[nH]c(C)n2)cc1 | 0.9 | 6.8 | 9.1 | -1.5 | 271.4*
CC(c1ccccc1)N1C(=O)c2ccc(C(=O)Nc3ccccc3C(=O)O)cc2C1=O (stereo unspecified) | 0.7 | 3.3 | 7.3 | 29.4 | 1.5
COc1ccc(Nc2nc(-c3ccc(OC)cc3)cs2)cc1 | i | 2.4 | 0.4 | -0.7 | 0.2
CC(C)=NNC(=O)c1c(O)c2ccccc2[nH]c1=O | -0.5 | 99.8 | 23.6 | 5.7 | 100.3*
CN(C)c1ccc(C=c2c3ccccc3n3c2c2c([n+]3C)CCCC2)cc1 | / | / | / | / | 300.2*
O=C(Cc1ccc(-c2ccccc2)cc1)N1CCOCC1 | i | 2.0 | 10.9 | 0.9 | 0.5
